# The entries come from a sample that favours the strongest signals as a whole.
# B1: cFel (Cyprinus carpio), P68512 (protein)
# chain: LDCTVIDGNLKQIDAGSGSVVGVNNLNETFVLIDNVFTKISGSLKHFSVGPAGQLGVNTANNIFKYQSGGFVQLAGLLKQVDAGGDQIIAGVNMYDDIYCLNMDANNKWPSSNTPWVQINGKLKYYSCGPYSCWGVNSNDQIFIMKDVSSNVCSGSGSFINIPGLLSMIEVATDGSVFGVNSQGNLYQRTGVTRSKPDGTDWISMVACPNGHKHVSFDLGVLWLVCVDGSIRKCILTD
# Legend:
# Assay in all cases: glycan array binding signal (z-score within array); higher = stronger binding
# Conditions in all cases: glycan notation: IUPAC condensed, linker removed
# [1] = target: Fuc(a1-2)Gal(b1-3)GlcNAc(b1-2)Man(a1-3)[Fuc(a1-2)Gal(b1-3)GlcNAc(b1-2)Man(a1-6)]Man(b1-4)GlcNAc(b1-4)[Fuc(a1-6)]GlcNAc
# In short: (§1)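 Columns mapping to the same glycan were averaged after glycan names were converted to IUPAC-condensed notation. The data come from 3228 arrays in the Consortium for Functional Glycomics database, limited to those with an available protein sequence. Binding is reported as a within-array Z-score averaged across arrays of one protein sequence and across linkers.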
# [2] = target: Fuc(a1-2)Gal(b1-4)[Fuc(a1-3)]GlcNAc
# In short: as §1
# [3] = target: Fuc(a1-2)Gal(b1-4)[Fuc(a1-3)]GlcNAc(b1-2)Man(a1-3)[Fuc(a1-2)Gal(b1-4)[Fuc(a1-3)]GlcNAc(b1-2)Man(a1-6)]Man(b1-4)GlcNAc(b1-4)[Fuc(a1-6)]GlcNAc
# In short: as §1
# Fuc(a1-2)[Gal(a1-3)]Gal = target: Fuc(a1-2)[Gal(a1-3)]Gal
# In short: as §1
# [4] = target: Fuc(a1-2)[GalNAc(a1-3)]Gal(b1-3)GlcNAc(b1-2)Man(a1-3)[Fuc(a1-2)[GalNAc(a1-3)]Gal(b1-3)GlcNAc(b1-2)Man(a1-6)]Man(b1-4)GlcNAc(b1-4)GlcNAc
# In short: as §1
# [5] = target: Fuc(a1-2)[GalNAc(a1-3)]Gal(b1-3)GlcNAc(b1-2)Man(a1-3)[Fuc(a1-2)[GalNAc(a1-3)]Gal(b1-3)GlcNAc(b1-2)Man(a1-6)]Man(b1-4)GlcNAc(b1-4)[Fuc(a1-6)]GlcNAc
# In short: as §1
# [6] = target: Fuc(a1-2)[GalNAc(a1-3)]Gal(b1-3)GlcNAc(b1-6)GalNAc
# In short: as §1
# [7] = target: Fuc(a1-3)[Gal(b1-4)]GlcNAc6S
# In short: as §1
# [8] = target: Gal(a1-3)Gal(b1-3)GlcNAc(b1-2)Man
# In short: as §1
# [9] = target: Gal(a1-4)Gal(b1-4)GlcNAc(b1-2)Man(a1-3)[Gal(a1-4)Gal(b1-4)GlcNAc(b1-2)Man(a1-6)]Man(b1-4)GlcNAc(b1-4)GlcNAc
# In short: as §1
# Gal(b1-3)Gal = target: Gal(b1-3)Gal
# In short: as §1
# [10] = target: Gal(b1-3)GlcNAc(b1-2)Man(a1-3)[Gal(b1-3)GlcNAc(b1-2)Man(a1-6)]Man(b1-4)GlcNAc(b1-4)[Fuc(a1-6)]GlcNAc
# In short: as §1
# [11] = target: Gal(b1-3)GlcNAc(b1-2)Man(a1-3)[GlcNAc(b1-4)][Gal(b1-3)GlcNAc(b1-2)Man(a1-6)]Man(b1-4)GlcNAc(b1-4)GlcNAc
# In short: as §1
# [12] = target: Gal(b1-4)GalNAc(a1-3)[Fuc(a1-2)]Gal(b1-4)GlcNAc
# In short: as §1
# Gal(b1-4)GlcNAc(b1-2)Man = target: Gal(b1-4)GlcNAc(b1-2)Man
# In short: as §1
# [13] = target: Gal(b1-4)GlcNAc(b1-2)Man(a1-3)[GlcNAc(b1-2)Man(a1-6)]Man(b1-4)GlcNAc(b1-4)GlcNAc
# In short: as §1
# [14] = target: Gal(b1-4)GlcNAc(b1-2)[Gal(b1-4)GlcNAc(b1-4)]Man(a1-3)[Gal(b1-4)GlcNAc(b1-2)Man(a1-6)]Man(b1-4)GlcNAc(b1-4)GlcNAc
# In short: as §1
# [15] = target: Gal(b1-4)GlcNAc(b1-3)Gal(b1-4)GlcNAc(b1-2)Man(a1-3)[Gal(b1-4)GlcNAc(b1-3)Gal(b1-4)GlcNAc(b1-2)Man(a1-6)]Man(b1-4)GlcNAc(b1-4)[Fuc(a1-6)]GlcNAc
# In short: as §1
# [16] = target: Gal(b1-4)GlcNAc(b1-3)Gal(b1-4)GlcNAc(b1-3)Gal(b1-4)GlcNAc(b1-3)Gal(b1-4)GlcNAc(b1-2)Man(a1-3)[Gal(b1-4)GlcNAc(b1-3)Gal(b1-4)GlcNAc(b1-3)Gal(b1-4)GlcNAc(b1-3)Gal(b1-4)GlcNAc(b1-2)Man(a1-6)]Man(b1-4)GlcNAc(b1-4)[Fuc(a1-6)]GlcNAc
# In short: as §1
# [17] = target: Gal(b1-4)GlcNAc(b1-3)Gal(b1-4)GlcNAc(b1-3)Gal(b1-4)GlcNAc(b1-3)Gal(b1-4)GlcNAc(b1-3)Gal(b1-4)GlcNAc(b1-2)Man(a1-3)[Gal(b1-4)GlcNAc(b1-3)Gal(b1-4)GlcNAc(b1-3)Gal(b1-4)GlcNAc(b1-3)Gal(b1-4)GlcNAc(b1-3)Gal(b1-4)GlcNAc(b1-2)Man(a1-6)]Man(b1-4)GlcNAc(b1-4)[Fuc(a1-6)]GlcNAc
# In short: as §1
# [18] = target: Gal(b1-4)GlcNAc(b1-6)GalNAc
# In short: as §1
# Gal3S(b1-3)GalNAc = target: Gal3S(b1-3)GalNAc
# In short: as §1
# Gal3S(b1-3)GlcNAc = target: Gal3S(b1-3)GlcNAc
# In short: as §1
# Gal3S(b1-4)Glc = target: Gal3S(b1-4)Glc
# In short: as §1
# [19] = target: GalNAc(b1-3)Gal(a1-4)Gal(b1-4)GlcNAc
# In short: as §1
# GalNAc3S(b1-4)GlcNAc = target: GalNAc3S(b1-4)GlcNAc
# In short: as §1
# [20] = target: GlcNAc(a1-4)Gal(b1-4)GlcNAc(b1-3)Gal(b1-4)GlcNAc(b1-3)Gal(b1-4)GlcNAc
# In short: as §1
# [21] = target: GlcNAc(b1-2)[GlcNAc(b1-4)]Man(a1-3)[GlcNAc(b1-2)Man(a1-6)]Man(b1-4)GlcNAc(b1-4)GlcNAc
# In short: as §1
# [22] = target: GlcNAc(b1-2)[GlcNAc(b1-6)]Man(a1-6)[GlcNAc(b1-4)][GlcNAc(b1-2)Man(a1-3)]Man(b1-4)GlcNAc(b1-4)GlcNAc
# In short: as §1
# [23] = target: GlcNAc(b1-3)Gal(b1-4)GlcNAc(b1-6)[Gal(b1-3)]GalNAc
# In short: as §1
# GlcNAc(b1-3)Man = target: GlcNAc(b1-3)Man
# In short: as §1
# [24] = target: GlcNAc(b1-4)[GlcNAc(b1-6)]GalNAc
# In short: as §1
# [25] = target: Man(a1-3)[Man(a1-6)]Man(a1-6)[Man(a1-2)Man(a1-3)]Man(b1-4)GlcNAc(b1-4)GlcNAc
# In short: as §1
# [26] = target: Neu5Ac(a2-3)Gal(b1-3)GlcNAc(b1-2)[Neu5Ac(a2-3)Gal(b1-3)GlcNAc(b1-4)]Man(a1-6)[Neu5Ac(a2-3)Gal(b1-3)GlcNAc(b1-2)Man(a1-3)]Man(b1-4)GlcNAc(b1-4)GlcNAc
# In short: as §1
# [27] = target: Neu5Ac(a2-3)Gal(b1-4)GlcNAc(b1-2)Man(a1-3)[GlcNAc(b1-4)][Neu5Ac(a2-3)Gal(b1-4)GlcNAc(b1-2)Man(a1-6)]Man(b1-4)GlcNAc(b1-4)GlcNAc
# In short: as §1
# [28] = target: Neu5Ac(a2-3)Gal(b1-4)GlcNAc(b1-2)[Neu5Ac(a2-3)Gal(b1-4)GlcNAc(b1-4)]Man(a1-3)[GlcNAc(b1-4)][Neu5Ac(a2-3)Gal(b1-4)GlcNAc(b1-4)Man(a1-6)]Man(b1-4)GlcNAc(b1-4)GlcNAc
# In short: as §1
# [29] = target: Neu5Ac(a2-3)Gal(b1-4)GlcNAc(b1-6)GalNAc
# In short: as §1
# [30] = target: Neu5Ac(a2-3)Gal(b1-4)[Fuc(a1-3)]GlcNAc(b1-3)Gal(b1-4)[Fuc(a1-3)]GlcNAc(b1-3)Gal(b1-4)[Fuc(a1-3)]GlcNAc
# In short: as §1
# [31] = target: Neu5Ac(a2-6)Gal(b1-4)GlcNAc(b1-3)[Neu5Ac(a2-6)Gal(b1-4)GlcNAc(b1-6)]GalNAc
# In short: as §1
# [32] = target: Neu5Gc(a2-3)Gal(b1-3)GlcNAc
# In short: as §1
# [33] = target: Neu5Gc(a2-6)Gal(b1-4)GlcNAc
# In short: as §1
# Neu5Gc(a2-6)GalNAc = target: Neu5Gc(a2-6)GalNAc
# In short: as §1
binder,measurement,setting,value
B1,glycan array binding signal (z-score),[1],-0.998
same,glycan array binding signal (z-score),[2],0.152
same,glycan array binding signal (z-score),[3],3.47
same,glycan array binding signal (z-score),Fuc(a1-2)[Gal(a1-3)]Gal,2.61
same,glycan array binding signal (z-score),[4],0.309
same,glycan array binding signal (z-score),[5],3.12
same,glycan array binding signal (z-score),[6],2.93
same,glycan array binding signal (z-score),[7],0.043
same,glycan array binding signal (z-score),[8],0.809
same,glycan array binding signal (z-score),[9],-0.901
same,glycan array binding signal (z-score),Gal(b1-3)Gal,-0.479
same,glycan array binding signal (z-score),[10],-1.57
same,glycan array binding signal (z-score),[11],3.37
same,glycan array binding signal (z-score),[12],0.995
same,glycan array binding signal (z-score),Gal(b1-4)GlcNAc(b1-2)Man,0.263
same,glycan array binding signal (z-score),[13],0.271
same,glycan array binding signal (z-score),[14],3.29
same,glycan array binding signal (z-score),[15],-0.29
same,glycan array binding signal (z-score),[16],-0.084
same,glycan array binding signal (z-score),[17],1.98
same,glycan array binding signal (z-score),[18],1.54
same,glycan array binding signal (z-score),Gal3S(b1-3)GalNAc,-0.627
same,glycan array binding signal (z-score),Gal3S(b1-3)GlcNAc,-0.636
same,glycan array binding signal (z-score),Gal3S(b1-4)Glc,1.24
same,glycan array binding signal (z-score),[19],4.96
same,glycan array binding signal (z-score),GalNAc3S(b1-4)GlcNAc,-0.547
same,glycan array binding signal (z-score),[20],-0.344
same,glycan array binding signal (z-score),[21],-0.869
same,glycan array binding signal (z-score),[22],-0.817
same,glycan array binding signal (z-score),[23],1.15
same,glycan array binding signal (z-score),GlcNAc(b1-3)Man,3.22
same,glycan array binding signal (z-score),[24],-0.003
same,glycan array binding signal (z-score),[25],0.309
same,glycan array binding signal (z-score),[26],0.972
same,glycan array binding signal (z-score),[27],3.12
same,glycan array binding signal (z-score),[28],-0.578
same,glycan array binding signal (z-score),[29],-0.95
same,glycan array binding signal (z-score),[30],-1.09
same,glycan array binding signal (z-score),[31],3.16
same,glycan array binding signal (z-score),[32],2.89
same,glycan array binding signal (z-score),[33],-1.34
same,glycan array binding signal (z-score),Neu5Gc(a2-6)GalNAc,0.828
